PINK1 modulator = modulators of PINK1 expression; AID 624263; PINK1 immunofluorescence, high-content cytometry, 24 h; Potency, µM (series often up to 76.6 µM), for the others: at the highest dose activation (PINK1 increase), hits mostly activators; 410,000 tested, 0.2% active; active = well fitted activation curve with a large enough effect; inconclusive = small, poorly fitted or top-dose-only effect; cell line not stated here; also: % of control where 0% means no effect; nearly all actives have a fitted effect of over 65% in size
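PINK1 protein level read as immunofluorescence by microplate cytometer in a fixed, stained stable cell line after 24 h exposure to five compound concentrations, with CCCP as control.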
Vif-APOBEC3G blk = Vif-A3G binding inhibition; Q9HC16; HeLa A3G-eYFP + Vif (tagged APOBEC3G with the HIV-1 protein that degrades it), YFP fluorescence, overnight; Potency, µM (highest dose often 46.1 µM), for inactives: at the top dose activity, negative = active, actives largely listed as inhibitors; 410,000 tested, 0.076% active; AID 602310; also: % is scaled to controls: 0 for no effect and ±100 for the full control effect; nearly all actives have a fitted effect of over 60% in size
Target sequence (Q9HC16 whole entry, looked up): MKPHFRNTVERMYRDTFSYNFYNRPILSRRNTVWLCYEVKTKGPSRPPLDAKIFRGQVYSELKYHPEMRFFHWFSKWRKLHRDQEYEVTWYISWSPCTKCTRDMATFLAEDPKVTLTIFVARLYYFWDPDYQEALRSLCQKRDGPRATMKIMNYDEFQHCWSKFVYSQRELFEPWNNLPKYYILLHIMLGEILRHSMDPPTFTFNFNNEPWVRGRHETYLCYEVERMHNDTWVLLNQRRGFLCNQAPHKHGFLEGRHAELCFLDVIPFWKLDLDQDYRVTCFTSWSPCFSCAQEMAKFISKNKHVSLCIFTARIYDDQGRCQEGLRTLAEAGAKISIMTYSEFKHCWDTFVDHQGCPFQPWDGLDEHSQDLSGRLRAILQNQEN
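HeLa cells stably expressing Vif and C-terminally eYFP-tagged A3G, seeded overnight at 37 deg C, then exposed to compound by pintool overnight at 37 deg C. Rise in yellow fluorescence (Ex 488/Em 500-530, Acumen) marks blocked Vif-driven A3G degradation.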
Epigenetic reg = derepresses silenced GFP reporter in murine cells. murine LDR cells, GFP reporter derepression, 30 h. Potency, µM (doses to about 53.9 µM), for the others: at the top dose GFP activation, usual class: activators. 280,000 tested, 0.2% active; also: % of control where 0% means no effect; nearly all actives have a fitted effect of over 60% in size
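In this reporter-derepression format, murine cells bearing a silenced integrated CMV-GFP locus incubate with test compound (30 h, 37 C), then are washed and imaged; fluorescent objects of 20–120 um count as induced cells.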
Vif-A3F inh = Vif-A3F binding inhibition | 390,000 tested, 0.2% active | Potency, µM (top dose mostly 46.1 µM), for inactives: top-dose activity, negative = active | HeLa A3F-eYFP + Vif (tagged APOBEC3F with the HIV-1 protein that degrades it), YFP fluorescence increase; also: % of control where 0% means no effect; nearly all actives have a fitted effect of over 65% in size
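HeLa cells stably expressing A3F-eYFP plus Vif, plated and incubated overnight at 37 deg C, then exposed to compounds overnight at 37 deg C. Blocked degradation read as raised yellow fluorescence (Ex 488/Em 500-530).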
* hit, by the source's call; [ ] = dose if it differs, or a comment. Rows were chosen to be rich in hits. Some 0.52% of all compounds tested hit in one or more screens of this group. Unless noted, calls follow the shape of the dose curve; as a rule, active = well fitted curve in the direction sought with a large enough effect; inconclusive = small, poorly fitted or top-dose-only effect, or another doubt; inactive = no such curve, though single readings can be large; an effect the other way counts as inactive or inconclusive. Potency is read from the fitted curve at half-maximal effect.

How did COC(=O)c1ccc(N)c(N=CC2=C(O)CC(C)(C)CC2=O)c1 do in these assays?
PINK1 modulator: 5%; Vif-APOBEC3G blk: -6%; Epigenetic reg: -1%; Vif-A3F inh: inconclusive

What do the screens show for `COc1ccc2o/c(=N/NC(=O)c3cccs3)c(C(N)=O)cc2c1`?
PINK1 modulator: 6%; Vif-APOBEC3G blk: 11µM*; Epigenetic reg: 18µM*; Vif-A3F inh: inconclusive

How did CCCCNc1c(-c2ccc(SC3CCCCC3)cc2)nc2cnccn12 do in these assays?
PINK1 modulator: 0%; Vif-APOBEC3G blk: 3.2µM*; Vif-A3F inh: inconclusive

How did Cc1cc(N(C)C)c(C)cc1/C=C/c1ccnc2ccccc12 do in these assays?
Vif-APOBEC3G blk: 14µM*

Results for CCOC(=O)/C(C#N)=C(C)/C=C1\Sc2ccccc2N1CC ?
PINK1 modulator: inconclusive; Vif-APOBEC3G blk: -1%; Epigenetic reg: inconclusive; Vif-A3F inh: inconclusive

Results for CCCCNc1ccc2c3c(cccc13)C(=O)N(CCCC)C2=O ?
PINK1 modulator: inconclusive; Vif-APOBEC3G blk: 4%; Epigenetic reg: 3.2µM*; Vif-A3F inh: -39%

How did Cc1ccc2ccc3cc(C(=O)Nc4ccc(C)c(F)c4)nc3c2[nH]1 do in these assays?
PINK1 modulator: 0%; Vif-APOBEC3G blk: 13µM*; Epigenetic reg: 8%; Vif-A3F inh: inconclusive

How did COc1ccccc1-c1nc2cc(C(=O)NC[C@H]3CCc4ccccc4O3)cc(NC(C)=O)c2n1C do in these assays?
PINK1 modulator: 1%

How did Cc1nc(NCc2c(C)nn(C)c2Cl)sc1-c1ccn(CC2COc3ccccc3O2)n1 (stereo unspecified) do in these assays?
PINK1 modulator: -1%

What do the screens show for `Cc1ccccc1N1C(=O)c2cccc3c(N(C)CCO)ccc(c23)C1=O`?
Vif-APOBEC3G blk: 7%; Epigenetic reg: 13%; Vif-A3F inh: 13µM*

How did CC(C)[C@@H]1CC[C@@H](C)C[C@H]1OC(=O)C[n+]1cc(-c2ccc(Cl)cc2)n2c1CCCCC2 do in these assays?
PINK1 modulator: inconclusive; Vif-APOBEC3G blk: -1%; Epigenetic reg: 4%; Vif-A3F inh: -16%

Results for CCCCn1c(N)c(N(CC(C)C)C(=O)Cc2ccc(S(=O)(=O)N3CCOCC3)s2)c(=O)[nH]c1=O ?
PINK1 modulator: 13%; Vif-APOBEC3G blk: inconclusive; Vif-A3F inh: 25µM*

How did CCSc1ncc(Cl)c(C(=O)Nc2sc3c(c2C(=O)NCc2cccnc2)CCCC3)n1 do in these assays?
PINK1 modulator: 11µM*; Vif-APOBEC3G blk: 1%; Epigenetic reg: 7%; Vif-A3F inh: inconclusive

What do the screens show for `O=C(NCc1cccc(C(F)(F)F)c1)c1cccc2c1C(=O)c1ccc(N3CCC(Cc4ccccc4)CC3)cc1S2(=O)=O`?
PINK1 modulator: 1%; Vif-APOBEC3G blk: inconclusive; Vif-A3F inh: 22µM*

How did CCOc1ccccc1N1CC(c2nc3ccccc3n2CCOc2ccc(OC)cc2)CC1=O (stereo unspecified) do in these assays?
PINK1 modulator: 3%; Vif-APOBEC3G blk: -8%; Epigenetic reg: 0%; Vif-A3F inh: -8%

How did C[n+]1cc(C(=O)N2CCCCC2)ccc1/C=C/c1c[nH]c2ccccc12 do in these assays?
PINK1 modulator: 4%; Vif-APOBEC3G blk: 11µM*; Epigenetic reg: 13%; Vif-A3F inh: inconclusive

What do the screens show for `COc1cccc(C(=O)N2CCc3c(C(=O)NC(C)c4ccco4)c(OC)cc(=O)n3CC2)c1OC` (stereo unspecified)?
PINK1 modulator: 0%

What do the screens show for `COc1cccc(/C(O)=C/c2nc3ccc(C(=O)NCCc4cccc(C)c4)cc3[nH]c2=O)c1`?
PINK1 modulator: inconclusive; Vif-APOBEC3G blk: 5.6µM*; Epigenetic reg: 14µM*; Vif-A3F inh: inconclusive

How did COCC(=O)Nc1cc(C(=O)N2CCc3c([nH]c4ccccc34)C2)cc2nc(-c3ccccc3)n(C)c12 do in these assays?
PINK1 modulator: 1%

What do the screens show for `Cc1cnc(-n2ncc(C(=O)N(C)Cc3cccc4ncccc34)c2C(C)C)nc1-c1ccc(F)cc1`?
PINK1 modulator: 1%

Results for CC1(C)CC(=O)C2=C(C1)NC(Nc1nc3ccccc3o1)=NC2c1ccccc1Cl (stereo unspecified) ?
PINK1 modulator: 0%; Vif-APOBEC3G blk: 1%

What do the screens show for `CCN1/C(=C2/SC(=S)N(NC(C)=O)C2=O)Sc2ccccc21`?
PINK1 modulator: 22µM*; Vif-APOBEC3G blk: inconclusive; Vif-A3F inh: inconclusive

How did N#Cc1cc2ccccc2nc1SCc1ccccn1 do in these assays?
PINK1 modulator: inconclusive; Vif-APOBEC3G blk: inconclusive; Epigenetic reg: 0%; Vif-A3F inh: 13µM*

How did Cc1c(N=Nc2c(-c3ccc([N+](=O)[O-])cc3)[nH]n(C(N)=S)c2=O)cccc1[N+](=O)[O-] do in these assays?
PINK1 modulator: 3.2µM*; Vif-APOBEC3G blk: -7%; Epigenetic reg: -2%; Vif-A3F inh: 1%

What do the screens show for `COc1ccc(O)c(C(=O)c2coc(=N)c(C(=O)Nc3ccc(SC(F)F)cc3)c2)c1`?
PINK1 modulator: inconclusive; Vif-APOBEC3G blk: 5%; Epigenetic reg: -4%; Vif-A3F inh: 13µM*

How did CC(C=NNc1ccc([N+](=O)[O-])cn1)=Cc1ccccc1 do in these assays?
PINK1 modulator: 28µM*; Vif-APOBEC3G blk: 0%; Vif-A3F inh: inconclusive

What do the screens show for `COc1ccc(/C(O)=C/c2nc3ccccc3n(-c3ccccc3)c2=O)cc1`?
PINK1 modulator: inconclusive; Vif-APOBEC3G blk: -10%; Epigenetic reg: 25µM*; Vif-A3F inh: inconclusive

Results for Cc1ccc(CNC(=O)c2ccc3c(c2)NC(=O)C(CS(=O)(=O)Cc2cccc(C)c2)N3)cc1 (stereo unspecified) ?
PINK1 modulator: 10%; Vif-APOBEC3G blk: -13%; Epigenetic reg: inconclusive; Vif-A3F inh: 22µM*

Results for CCCCCCc1cc2cc(-c3nnc(-c4ccccc4OC)o3)c(=O)oc2cc1O ?
PINK1 modulator: inconclusive; Vif-APOBEC3G blk: 13µM*; Epigenetic reg: inconclusive; Vif-A3F inh: inconclusive

Results for COc1ccc(-n2c(-c3ccccc3)nnc2-c2ccc(Cl)cc2)cc1 ?
PINK1 modulator: 1%; Vif-APOBEC3G blk: 1%; Epigenetic reg: 0%; Vif-A3F inh: -1%

Results for Cc1ccc2c(/C=C/c3ccc(N(C)C)cc3)c(C)cnc2c1 ?
PINK1 modulator: 8%; Vif-APOBEC3G blk: -16%

Results for CCOc1cc(/C=C2\CCC/C(=C\c3cc(Cl)c(O)c(OCC)c3)C2=O)cc(Cl)c1O ?
PINK1 modulator: 3%; Vif-APOBEC3G blk: 3.2µM*; Epigenetic reg: inconclusive; Vif-A3F inh: inconclusive

What do the screens show for `COc1ccc(C(C)NC(=S)NCc2ccc(F)cc2)cc1` (stereo unspecified)?
PINK1 modulator: 1%; Vif-APOBEC3G blk: 0%; Vif-A3F inh: inconclusive

Results for CC(C)CC1=NN2C(=N)/C(=C\c3coc4ccccc4c3=O)C(=O)N=C2S1 ?
PINK1 modulator: 7%; Vif-APOBEC3G blk: inconclusive; Epigenetic reg: -5%; Vif-A3F inh: inconclusive

What do the screens show for `COc1ccc2nc(/N=C(\N)NC(=O)C(C)(C)C)nc(C)c2c1`?
PINK1 modulator: 2%; Vif-APOBEC3G blk: 2%; Epigenetic reg: -1%; Vif-A3F inh: 3%

Assay outcomes deposited in PubChem BioAssay by National Center for Advancing Translational Sciences (NCATS).
